# PubChem BioAssay (NCATS)
# Several values for one entry are separate records, joined by “and”; a condition that tells them apart may be missing. Equal entries are not always repeated. Records with an inconclusive call do not appear. Where a call stands in place of a potency, no number is given. Activity calls are given as the source filed them. Unless noted, calls come from the whole dose curve; as a rule, active = well fitted curve in the direction sought with a large enough effect; inconclusive = small, poorly fitted or top-dose-only effect, or another doubt; inactive = no such curve, though single readings can be large; an effect the other way counts as inactive or inconclusive.
# Assays:
# [1] = Validation of Assay for Modulators of Lamin A Splicing (AID 1459; active = well fitted curve in the direction sought with a large enough effect in the signal ratio; the % refers to the signal ratio;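 note: cells exposed to compound for two days before reading; ratio rise marks activators and ratio drop marks inhibitors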)
# Outline: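 S3 HeLa stably expressing lamin A-EGFP splicing minigene and DsRed2, 600 cells/well in Opti-MEM with 2% FBS, treated 48 h at 37C; laser-scanning cytometry gives GFP/RFP total intensity ratio; ancitabine positive control, 0.5% DMSO vehicle.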
# [2] = qHTS Assay for Lipid Storage Modulators (AID 1519; calls by dose curve); details: Drosophila S3 cells, BODIPY lipid droplet/cell ratio, laser cytometry, cells loaded with oleic acid; for activity change, negative = inhibition: at 57.5 µM (top of the series)
# Outline: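 Cells seeded at 5,000 per well were treated with compounds over a concentration series and loaded with oleic acid (400 uM, as added). Lipid droplet fluorescence (488 nm excitation, 500-530 nm channel) was read by laser-scanning cytometry and normalized to 20 uM Triacsin C.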
# [3] = target: DNA repair nuclease/redox regulator APEX1 (Homo sapiens) (UniProt P27695); test: qHTS Validation Assay for Inhibitors of the Human Apurinic/apyrimidinic Endonuclease 1 (APE1) (AID 1705;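 note: TAMRA fluorescence gain over two minutes as APE1 cuts a quenched THF abasic duplex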)
# Sequence of DNA repair nuclease/redox regulator APEX1 (Homo sapiens) (P27695 whole entry, looked up): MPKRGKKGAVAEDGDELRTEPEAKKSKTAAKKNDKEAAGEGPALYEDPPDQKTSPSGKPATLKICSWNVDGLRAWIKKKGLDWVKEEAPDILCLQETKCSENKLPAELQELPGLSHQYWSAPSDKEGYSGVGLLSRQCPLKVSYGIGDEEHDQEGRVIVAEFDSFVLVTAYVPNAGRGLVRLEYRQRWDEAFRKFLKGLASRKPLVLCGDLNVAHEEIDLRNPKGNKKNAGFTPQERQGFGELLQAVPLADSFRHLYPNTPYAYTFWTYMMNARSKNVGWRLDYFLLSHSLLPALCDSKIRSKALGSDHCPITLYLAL
# Outline: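 Fluorogenic double-stranded THF abasic-site substrate (5'-TAMRA/3'-BHQ-2), 50 nM final. Enzyme preincubated with compound 15 min at room temperature, then substrate added. Kinetic fluorescence (ex 525/em 598 nm) read three times at 60 s intervals; activity taken as third-minus-first read difference.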
# [4] = Counterscreen for APE1 Inhibitors: Fluorescent Dye Displacement Validation Assay (AID 1707)
# Outline: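 Signal: ThO fluorescence (ex 480 nm/em 540 nm) on binding 50 nM dsDNA; displacement by test compound reduces it. Conditions: 250 nM dye, 50 mM Tris-HCl pH7.5, 2 mM MgCl2, 50mM NaCl, 0.01% Tween-20.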
# [5] = target: Endonuclease 4 (Escherichia coli (strain K12)) (UniProt P0A6C1); test: Counterscreen for APE1 Inhibitors: qHTS Validation Assay for Inhibitors of Endonuclease IV (AID 1708)
# Outline: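 The reaction buffer contained 50 mM Tris-HCl pH 7.5, 50 mM NaCl, 2 mM MgCl2, 1 mM DTT and 0.01% Tween-20. Incision of a 50 nM fluorophore/quencher THF substrate by 2 nM enzyme was measured kinetically.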
# [6] = qHTS for differential inhibitors of proliferation of Plasmodium falciparum line 7G8 (AID 1815);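 note: parasite growth measured after three days of incubation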; note: potency is the fitted concentration of half-maximal effect
# [7] = qHTS for differential inhibitors of proliferation of Plasmodium falciparum line GB4 (AID 1816); details: Potency: Plasmodium falciparum GB4 proliferation inhibition;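 note: parasite growth measured after 72 h incubation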; note: potency is the fitted concentration of half-maximal effect
# [8] = qHTS for differential inhibitors of proliferation of Plasmodium falciparum line 3D7 (AID 1876); note: potency is the fitted concentration of half-maximal effect
# [9] = target: Alpha-galactosidase A (Homo sapiens) (UniProt P06280); test: Counterscreen for Glucocerebrosidase Inhibitors: qHTS Assay for Human alpha-Galactosidase at pH 4.5 (AID 992)
# Sequence of Alpha-galactosidase A (Homo sapiens) (P06280 whole entry, looked up): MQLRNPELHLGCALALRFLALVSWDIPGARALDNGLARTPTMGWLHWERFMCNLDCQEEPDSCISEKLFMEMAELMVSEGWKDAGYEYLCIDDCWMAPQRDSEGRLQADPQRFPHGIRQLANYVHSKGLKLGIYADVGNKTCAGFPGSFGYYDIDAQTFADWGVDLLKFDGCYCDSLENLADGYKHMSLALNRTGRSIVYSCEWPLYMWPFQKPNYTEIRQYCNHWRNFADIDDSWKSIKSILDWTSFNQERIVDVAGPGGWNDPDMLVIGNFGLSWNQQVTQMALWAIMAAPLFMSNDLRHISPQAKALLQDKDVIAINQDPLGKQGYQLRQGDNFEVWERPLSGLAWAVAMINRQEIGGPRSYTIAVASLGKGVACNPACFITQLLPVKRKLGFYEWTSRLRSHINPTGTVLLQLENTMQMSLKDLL
# Outline: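 Citrate buffer pH 4.5, Tween-20 0.005%. Enzyme 2 nM, substrate 80 uM, 20 min RT. Stop pH 10. Fluorescence Ex 365/Em 440. AC50 by Hill fit.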
# [10] = target: alpha-glucosidase (Oryza sativa, rice) (UniProt Q653V4); test: Counterscreen for Glucocerebrosidase Inhibitors: qHTS Assay for Rice alpha-Glucosidase at pH 5.0 (AID 997)
# Outline: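 Endpoint fluorogenic assay at pH 5.0: compounds (0.7 nM to 77 uM) titrated against 4 nM rice enzyme and 400 uM 4-MU-alpha-glucoside for 20 min at room temperature; NaOH/glycine stop, read ex 365/em 440 nm, Hill-fitted AC50.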
# [11] = target: Alpha-galactosidase (Coffea arabica) (UniProt Q42656); test: Counterscreen for Glucocerebrosidase Inhibitors: qHTS Assay for Coffee Bean alpha-Galactosidase at pH 5.9 (AID 998)
# Sequence of Alpha-galactosidase (Coffea arabica) (Q42656 whole entry, looked up): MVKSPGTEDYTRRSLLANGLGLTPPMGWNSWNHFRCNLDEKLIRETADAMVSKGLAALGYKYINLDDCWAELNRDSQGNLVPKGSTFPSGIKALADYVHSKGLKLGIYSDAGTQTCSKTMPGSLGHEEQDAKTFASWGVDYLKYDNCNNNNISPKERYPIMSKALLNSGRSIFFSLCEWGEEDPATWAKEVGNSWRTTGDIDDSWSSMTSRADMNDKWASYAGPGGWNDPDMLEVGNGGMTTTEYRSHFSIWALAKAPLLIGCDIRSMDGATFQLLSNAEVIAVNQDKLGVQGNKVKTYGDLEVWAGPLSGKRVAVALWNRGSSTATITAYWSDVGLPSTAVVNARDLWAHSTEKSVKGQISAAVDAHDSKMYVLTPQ
# Outline: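 Fluorogenic 4-MU substrate hydrolysis, 80 uM substrate and 2 nM coffee bean alpha-galactosidase, pH 5.9 citrate buffer, 20 min at room temperature, then NaOH/glycine stop. Titration 0.7 nM–77 uM, normalized to no-enzyme and enzyme controls, AC50 via Hill equation.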
# [12] = measured here: cell count channel max response
# [13] = measured here: lipid channel max response
Compound,outcome [1],"activity change, negative = inhibition [2]","max response [2, 12]","max response [2, 13]",Potency [3],Potency [4],Potency [5],Potency [6],Potency [7],Potency [8],outcome [9],outcome [10],outcome [11]
N[C@@]1(C(=O)O)CC[C@@H](C(=O)O)C1,inactive,-2.99% (inactive),-46.9%,-46.9%,inactive,inactive,inactive,inactive,inactive,inactive,,,
CCCN(CCC)[C@@H]1CCc2cccc(O)c2C1,inactive,-3.59% (inactive) and 3.17% (inactive) and -3.25% (inactive),0.992% and 13.8% and 35%,-2.21% and 19.9% and 27.7%,inactive,inactive,inactive,3.55 µM (active),3.16 µM (active),10 µM (active),inactive,inactive,inactive
CCCN1CC[C@@H]2c3cc(O)ccc3CC[C@@H]21,inactive,1.73% (inactive),47.3%,49.1%,inactive,inactive,,,,inactive,,,
O=c1c2ccccc2[se]n1-c1ccccc1,inactive,,,,inactive,inactive,inactive,14.1 µM (active),14.1 µM (active),,inactive,inactive,
O=S1(=O)N(CCN2CC=C(c3c[nH]c4cc(F)ccc34)CC2)c2cccc3c2N1CCC3,inactive,,,,inactive,inactive,,1.41 µM (active),1.41 µM (active),0.501 µM (active),inactive,inactive,inactive
C[N+](C)(C)CC#CCN1CCCC1=O,inactive,1.94% (inactive),5.23%,8.27%,,inactive,,,inactive,inactive,inactive,inactive,inactive
C[C@@H]1O[C@H](C[N+](C)(C)C)CS1,inactive,,,,inactive,inactive,inactive,inactive,inactive,inactive,inactive,inactive,inactive
C[N+]1(C)CCOC(O)(c2ccc(-c3ccc(C4(O)C[N+](C)(C)CCO4)cc3)cc2)C1 (stereo not drawn),inactive,,,,inactive,inactive,inactive,inactive,,,,,
CCCN1CCCC2Cc3[nH]ncc3CC21 (stereo not drawn),inactive,,,,inactive,inactive,inactive,inactive,inactive,inactive,,,
C#CCN[C@H](C)Cc1ccccc1,inactive,,,,inactive,inactive,inactive,inactive,inactive,inactive,,,
C[C@H](Cc1ccc2c(c1)OC(C(=O)O)(C(=O)O)O2)NC[C@H](O)c1cccc(Cl)c1,inactive,,,,inactive,inactive,inactive,inactive,inactive,inactive,,,
COc1ccc2[nH]cc(CCN)c2c1,inactive,,,,inactive,inactive,inactive,inactive,inactive,inactive,inactive,inactive,inactive
